PubChem BioAssay AID720509 (The Scripps Research Institute Molecular Screening Center, 2013)
Screen size: about 370,000 compounds; about 760 (0.21%) were called active.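 The calls were made as follows: active = inhibition above a per-campaign cutoff: mean of compounds within control limits plus 3 SD (cut at about 15% in these data); inactive = the rest.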 Many of the other results were omitted from the sample, so actives are more common in it than they were.

Molecular target: Fibrinogen beta chain (Homo sapiens) (UniProt P02675)
Test: small molecules displacing Tn6 from DD(E) complex – biochemical, fluorescence polarization, human fibrin, Tn6 probe, primary screen (AID 720509);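 also: 0% = median of all compound wells on the plate and 100% = blocking peptide control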
Details: Fibrin DD(E) TRITC-Tn6 fluorescence polarization displacement; at 8.3 µM; active compounds read high

Chain of Fibrinogen beta chain (Homo sapiens) (P02675 whole entry, looked up): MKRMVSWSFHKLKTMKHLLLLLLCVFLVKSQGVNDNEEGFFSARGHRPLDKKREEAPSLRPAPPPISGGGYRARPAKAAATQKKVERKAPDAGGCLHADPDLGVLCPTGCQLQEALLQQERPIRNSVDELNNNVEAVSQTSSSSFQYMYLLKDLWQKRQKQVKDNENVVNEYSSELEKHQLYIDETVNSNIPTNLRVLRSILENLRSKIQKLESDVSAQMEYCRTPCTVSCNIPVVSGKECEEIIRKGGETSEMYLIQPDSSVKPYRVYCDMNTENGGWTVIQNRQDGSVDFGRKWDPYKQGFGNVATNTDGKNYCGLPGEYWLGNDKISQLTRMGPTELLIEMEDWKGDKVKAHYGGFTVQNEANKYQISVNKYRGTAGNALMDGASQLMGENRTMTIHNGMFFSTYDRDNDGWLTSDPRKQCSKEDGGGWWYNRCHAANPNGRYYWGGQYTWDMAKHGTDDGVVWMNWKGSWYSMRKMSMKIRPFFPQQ

inhibition, active:
Cc1nn(C)cc1N1C(=O)c2cccc3c(N)ccc(c23)C1=O 19.6%
COc1ccc(Nc2nc(-c3cccnc3)nc3ccccc23)cn1 15.3%
Cc1nnsc1S(=O)(=O)Cc1ccccc1Cl 16.3%
Cc1cc2cc(CNC(=O)c3ccc(S(=O)(=O)N4CCOCC4)cc3)ccc2[nH]1 16%
CCc1cc(-c2nnc(SCC(=O)NC3CC3)n2C)cs1 18.6%
COc1cc(NC(=O)c2ccc(CNc3c(N4CCCC4)c(=O)c3=O)cc2)cc(OC)c1OC 17.7%
Cc1ccc(-c2nn(-c3ccccc3)cc2/C=C/C(=O)Nc2cccc(S(N)(=O)=O)c2)cc1 52%
CCc1ccccc1NC(=S)Nc1cc(OC)c(NC(=O)C(C)C)cc1OC 52.5%
CN1c2ccc(C=O)c3c(C=O)ccc(c23)N(C)C1(C)C 29.5%
CCOCC(=O)NCc1ccc2c(c1)cc(C)n2C 22.7%
COc1ccc(N2C(=O)NC(NS(=O)(=O)c3ccc(Cl)cc3)(C(F)(F)F)C2=O)cc1 (centres undefined) 16.5%
O=c1cc(Cn2nnc(-c3ccc(Cl)cc3)n2)nc2sccn12 16.1%
O=C(Nc1cccc(-c2nc3ccccc3[nH]2)c1)c1ccc(C(=O)Nc2cccc(-c3nc4ccccc4[nH]3)c2)cc1 19.9%
Cc1cc2nc3c(=O)[nH]c(=O)nc-3n(C[C@H](O)[C@H](O)[C@H](O)CO)c2cc1C 16.3%

inhibition, inactive:
CC1(C)C(C=C(Cl)Cl)C1C(=O)NC(O)C(=O)c1ccccc1 (centres undefined) 14.5%
CCOC(=O)N1CCC(NC(=O)C(NS(=O)(=O)c2ccc3c(c2)CCN3C(=O)CC)C(C)C)CC1 (centres undefined) 0.83%
COc1ccc(S(=O)(=O)N(CCCN2CCCC2=O)Cc2cc3c(C)ccc(C)c3[nH]c2=O)cc1 -7.91%
O=C(OCCOc1ccccc1Cl)c1cc(S(=O)(=O)N2CCCCC2)ccc1N1CCOCC1 -7.85%
COC(=O)c1cc(NC(=O)c2cc(C(C)(C)C)nn2Cc2cccc(C)c2)ccc1N1CCOCC1 4.88%
Cc1cc2cc(CNC(=O)c3cccs3)ccc2[nH]1 -2.34%
Cc1ccc(OCCNC(=O)c2cccc(S(=O)(=O)N3CCN(Cc4ccccc4)CC3)c2)cc1 4.41%
O=C(c1ccc2c(c1)N(Cc1ccc(F)cc1)C(=O)CS2)N1CCOCC1 -0.8%
Cn1c(SCC(=O)NC2CCCCC2)nnc1-c1ccc(N)cc1 1.64%
NS(=O)(=O)c1ccc(NC(=O)/C=C/c2ccccc2Cl)cc1 -10.6%
COC(C/C=C/C(=O)[C@@H](C)OCc1ccccc1)OC 5.15%
Cc1noc(C)c1-c1nc(CSc2ccc(Cl)cc2)no1 -2.98%
COc1ccc(S(=O)(=O)NC(CC(=O)NCc2ccccc2OC)c2ccco2)cc1 (centres undefined) 2.08%
Cc1cc(=O)oc(C)c1C(=O)Nc1cnc2ccccc2c1 -3.11%
CCN(CC)P(=O)(C(NC(=O)OC)C(F)(F)C(F)(F)C(F)(F)C(F)F)N(CC)CC (centres undefined) 0.37%
COc1ccc(NC(=S)N2N=CCC2c2ccccc2)cc1 (centres undefined) 4.08%
COc1cc2c(cc1OC)C(C(=O)Nc1cc(C)c(OC)c(C)c1)CC(=O)N2 (centres undefined) 10.8%
C=CC(COCc1ccccc1)N(CC(=O)OC)S(=O)(=O)c1cc(Br)ccc1OC (centres undefined) -3.84%
Cc1ccc(CNC(=O)COc2ccc3c(c2)CCC3)cc1 -1.34%
O=C(NCc1nnc(SCC(=O)N2CCCCCC2)o1)c1ccc(F)cc1 4%
O=C(CN1C(=O)NC2(CCCCCC2)C1=O)NCc1cccs1 -0.57%
Cc1noc(C)c1CSCC(=O)Nc1ccc(Br)cc1Cl -5.8%
CC1CN(S(=O)(=O)c2cccc(C(F)(F)F)c2)CN1C(=O)N1CCOCC1 (centres undefined) -4.35%
COc1ccc(C)cc1NC(=S)Nc1ccccc1SC -8.72%
Oc1c(Cl)cc(Cl)c(Cl)c1Cc1c(O)c(Cl)cc(Cl)c1Cl -7.14%
COC(=O)c1cc(=O)n(-c2c(Cl)cc(C(F)(F)F)cc2Cl)[nH]1 0.92%
CN(C)c1cccc(NC(=O)c2ccc(-c3ccc(F)c(F)c3)c3ccoc23)c1 -0.65%
Cc1nnsc1C(=O)NCc1c(F)cccc1Cl 2.62%
COc1ccc(CCNC(=O)C(=O)NCC2CCCN2S(=O)(=O)c2cccs2)cc1OC (centres undefined) -8.21%
Cc1ccc(NC(=O)C(C)Sc2nnc(C3CC3)n2C2CC2)cc1S(=O)(=O)N1CCOCC1 (centres undefined) -3.46%
CN1CCN(C(=O)c2ccc(-c3cc4nc(NCc5cccnc5)n(C)c(=O)c4s3)cc2)CC1 -11.9%
COc1ccc(NS(=O)(=O)c2cc3c(cc2C)N(C(C)=O)CCO3)cc1 -0.74%
CC(CNS(=O)(=O)c1ccc(Br)cc1)CN(C)C (centres undefined) -0.63%
COc1ccc(Cc2nc3ccc(C(=O)N4CCC(N(C)C)C4)cc3o2)cc1 (centres undefined) 2.22%
COc1ccccc1C(=O)COC(=O)CSCC(=O)Nc1cc(C)on1 0.48%
Cc1cc(=O)[nH]c(SCC(=O)Nc2ccc(F)cc2F)n1 -5.08%
COC(=O)C1=C(C)NC(=S)NC1c1ccc(OC)cc1 (centres undefined) 0.81%
COc1ccccc1N(CCOc1ccccc1)S(=O)(=O)c1ccccc1 5.19%
COc1ccc(-c2c(C)nn3c(N4CCC(C(=O)N5CCCCC5)CC4)cc(C)nc23)cc1OC -3.53%
O=S(=O)(NCc1ccccc1Cl)c1cnc[nH]1 -4.95%
COc1cc(C(=S)N2CCOCC2)cc(OC)c1OC(=O)c1cc([N+](=O)[O-])c(C)c([N+](=O)[O-])c1 -2.56%
N=c1n(Cc2ccc(Cl)cc2)c2ccccc2n1CC(O)c1ccco1 (centres undefined) 0.26%
C=C(C)CSc1nnc(-c2ccc(C)cc2)n1N 2.43%
Cc1ccc(NC(=O)Cn2sc3ccccc3c2=O)cc1 1.72%
N#CC(=C1SC=CS1)c1nc(-c2ccccc2)cs1 4.25%
CCCC1(C(=O)OCC)NC(c2ccc(N(C)C)cc2)C2C(=O)N(c3ccc4c(c3)OCCO4)C(=O)C21 (centres undefined) -9.09%
CN(CC(=O)Nc1ccccc1Cl)C(=O)c1ccccc1SCC(=O)N1CCCC1 -6.29%
CCc1ccc(NC(=O)CN2CCC(C(=O)c3ccc(OC)cc3)CC2)cc1 3.02%
COc1ccc2c(c1)CC[C@@H]1[C@@H]2CC[C@]2(C)C(=O)CC[C@@H]12 5.66%
CSc1ccccc1NC(=O)c1cnc2sc(C)cn2c1=O 7.27%
O=C(CSCc1ccc([N+](=O)[O-])cc1)NCCSCc1ccccc1 2.74%
COc1c(C)cc(C(O)c2ncc(-c3cccc(C(F)(F)F)c3)[nH]2)cc1C (centres undefined) 8.36%
CC(C)N(c1ccccc1)c1ncnc(NCCC(=O)O)c1[N+](=O)[O-] 0.23%
C/C(N)=C(/C#N)C(=O)COC(=O)CNS(=O)(=O)c1ccc(C)cc1 4.06%
COc1cc(OC)cc(-c2c(-c3cccs3)c3cc(-c4ccc(OC)cc4F)ccc3n2C)c1 8.62%
COc1ccc(NC(=O)C2=NNC(=O)CC2)cc1S(=O)(=O)N1CCCCC1 3.03%
CC(=O)N1CCCN(C2=Nc3ccccc3Sc3ccccc32)CC1 -3.1%
N#Cc1ccc(COC(=O)Cn2nnc(-c3ccccc3)n2)cc1 0.38%
C=C1CCC(N(O)c2cc(C)on2)C(=C)CCC2C1CC2(C)C (centres undefined) -5.24%
Cc1sc2ncn(CC(=O)NCCCC(=O)N(C)Cc3ccccc3)c(=O)c2c1C 6.86%
Cc1ccc(C(=O)Cc2nnc(C)s2)cc1 -0.99%
O=C(CN1CCc2ccccc2C1)Nc1cccc(S(=O)(=O)N2CCOCC2)c1 4.91%
COC(=O)C1=C(C)N(c2ccc(C)cc2)/C(=C/c2ccc(O)cc2)C1=O 1.49%
Cc1ccc(C)c(C(C)NC(=O)C2CCCO2)c1 (centres undefined) 0.84%
C[C@H]([C@@H](O)[C@@H](O)[C@@H](C)C(C)(C)C)[C@H]1CC[C@H]2C3CC[C@H]4C[C@H](OS(=O)(=O)O)[C@@H](OS(=O)(=O)O)C[C@]4(C)[C@H]3CC[C@]12C (some centres undefined) 3.35%
C=CCNC(=S)N1CCN(CCN=Cc2c(C)[nH]n(-c3ccc([N+](=O)[O-])cc3)c2=O)CC1 -4.37%
C[C@H](CO)N1C[C@H](C)[C@@H](CN(C)Cc2ccc(-c3ccccc3)cc2)Oc2ccc(NC(=O)Cn3cnnn3)cc2C1=O 4.05%
CSc1ccccc1OCc1cc(C(=O)N2C[C@H]3CC[C@H]2C3)no1 8.52%
CC(C)(C)c1cc(=O)n2c(nc3ccccc32)[nH]1 -1.54%
CC(C)c1cc(NCc2ccccn2)n2c(nc3ccccc32)c1C#N 5.58%
O=C(CN1C(=O)CSC1=O)N1CCCC(Nc2ccc(F)cc2)C1 (centres undefined) -6.4%
CCCCNC(=O)C[C@@H]1C[C@@]2(C(=O)OCC)CCC=C2N(Cc2ccco2)C1=O 3.81%
O=C(c1c(F)cccc1F)N1CCN(c2ncc(Br)cn2)CC1 -1.65%
COC(=O)[C@@H]1CCCN1C(=O)c1cc(COc2cccc3cccnc23)on1 7.18%
O=C1CCc2cc(S(=O)(=O)N3CCC(C(=O)NCc4ccccc4Cl)CC3)ccc2N1 -0.95%
